About 83,000 compounds went through this panel and 20% of them were active in at least one assay; those are over-represented in the sample as a whole.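 Single-dose data. Exposure time 48 hours. Values below 10 considered active.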 Values without a mark were called inactive. Activity calls are given as the source filed them.

Here are results for eight molecules from PubChem BioAssay (NCI).

Common to all, as to assay: NCI-60 one-dose screen, 48 h (100 = growth as untreated, 0 = no growth, -100 = all killed)
Conditions in all cases: 10 µM unless noted

Assay [1] has as its system SR leukemia.
Assay [2] has as its system RPMI-8226 leukemia.
The test system of assay [3] is OVCAR-8 ovarian.
Assay [4] relates to OVCAR-5 ovarian.
For assay [5], the system named is OVCAR-4 ovarian.
In assay [6] the test system is SK-OV-3 ovarian.
The test system of assay [7] is IGROV1 ovarian.
Assay [8] has as its system OVCAR-3 ovarian.
Assay [9] deals with HS 578T breast.
Assay [10] deals with NCI/ADR-RES ovarian.
Assay [11] deals with T-47D breast.
Assay [12] has as its system BT-549 breast.
Assay [13] concerns MDA-MB-435 melanoma.
In assay [14] the test system is SW-620 colon.
Assay [15] concerns MCF7 breast.
The test system of assay [16] is HCT-116 colon.
The test system of assay [17] is HCC-2998 colon.
Assay [18] concerns KM12 colon.

On to `Cc1cc2nc(C(Cl)Cl)nc(-c3ccco3)n2n1`, for which the growth in [1] was 86.8%; in [2], 44.3%; in assay [3], 80.5%; in assay [4], 75.8%; in assay [5], 79.5%; in [6], 93.3%. Moreover, the growth is 91.1% in [7]; 22.4% in [8]; 94% in assay [9]; 62.6% in [10]; 79.2% in assay [11]; 93.3% in assay [12]. The growth in [13] is 89.4%; in assay [14], 54.1%; in assay [15] it was 46%; in assay [16], 74%; in assay [17] it was 58.7%; in assay [18] it was 25.4%.

Regarding `CC(C)C[C@H]1C(=O)O[C@H](C(C)C)C(=O)N(C)[C@@H](C(C)C)C(=O)O[C@H](C(C)C)C(=O)N(C)[C@@H](C(C)C)C(=O)O[C@H](C(C)C)C(=O)N1C`, the growth was 14.4% in [1]; -11.1% (active) in assay [2]; 16% in [3]; 17.7% in assay [4]; 18.3% in assay [5]; -9.29% (active) in assay [6]. The growth was 37% in assay [7]; 17.6% in assay [8]; 38.2% in assay [9]; -1.7% (active) in [10]; 6.43% (active) in assay [11]; 17.6% in assay [12]. For the same molecule, the growth in [13] is 21.9%; in assay [14], 18.2%; in assay [15], 13.8%; in [16] it was 9.58% (active); in assay [17] it was 23.1%; in assay [18] it was 16.6%.

`O=C(CCCCCCN1CC(=O)N2[C@@H](c3cc(F)cc(F)c3)c3[nH]c4ccccc4c3C[C@H]2C1=O)NO`: the growth was 26% in [1]; 24.2% in assay [2]; 45% in [3]; 66.4% in assay [4]; 69.4% in assay [5]; 60.9% in [6]. The growth in assay [7] was 49.1%; in assay [8], 55.8%; in assay [9], 61.6%; in assay [10], 91.5%; in assay [11] it was 30.6%; in assay [12], 98.6%. Further, the growth was 47.9% in assay [13]; 46.9% in assay [14]; 52% in [15]; 27.3% in assay [16]; 82.4% in [17]; 69.7% in assay [18].

On to `CCOC(=O)c1c(NC(=O)c2ccc(F)cc2F)sc2c1CCC(=O)C2`, for which the growth is 88% in assay [1]; 106% in assay [2]; 96.9% in assay [3]; 104% in [4]; 102% in [5]; 104% in assay [6]. Besides, the growth in [7] was 100%; in assay [8], 113%; in assay [9], 103%; in [10], 96.8%; in assay [11], 81.4%; in [12], 94.2%. For the same molecule, the growth in assay [13] is 98.9%; in assay [14] it was 69.7%; in assay [15], 93.4%; in assay [16], 96.5%; in assay [17], 107%; in [18], 90.9%.

In the case of `COc1ccc(OC)c([C@H]2c3[nH]c4ccccc4c3C[C@H]3C(=O)N(CCCCCCC(=O)NO)CC(=O)N23)c1`, the growth in [1] was 36.7%; in assay [2] it was 60.4%; in [3], 73.9%; in [4], 100%; in assay [5], 80%; in assay [6] it was 86.2%. The growth in assay [7] is 71.6%; in [8] it was 76.3%; in assay [9] it was 93.5%; in [10] it was 99.5%; in assay [11] it was 65%; in assay [12], 107%. Besides, the growth in assay [13] was 85%; in assay [14], 72.5%; in [15], 72.2%; in [16], 66.8%; in [17], 99.9%; in assay [18] it was 91.7%.

Turning to `O=C(c1cccc(F)c1)n1ccc2cc(NC(=S)Nc3cccnc3)ccc21`, the growth in assay [1] was 81.6%; in assay [2] it was 99.3%; in [3], 102%; in [4], 101%; in [5], 103%; in assay [6] it was 105%. Also, the growth is 97.4% in assay [7]; 107% in [8]; 94.4% in assay [9]; 105% in assay [10]; 93.7% in assay [11]; 97.6% in [12]. Besides, the growth in [13] is 99%; in [14] it was 93.8%; in [15] it was 85.7%; in [16], 105%; in assay [17], 99.7%; in assay [18] it was 97.9%.

Regarding `CCOC(=O)c1c(NC(=O)c2cccc(C(F)(F)F)c2)sc2c(CN3CCN(C)CC3)c(O)ccc12`, the growth is 23.5% in [1]; -28.8% (active) in assay [2]; -35.2% (active) in [3]; -77.9% (active) in assay [4]; 26.8% in assay [5]; 97.3% in assay [6]. For the same molecule, the growth in [7] was -86.1% (active); in assay [8], 65.6%; in assay [9] it was 76.3%; in assay [10] it was -38.2% (active); in [11] it was 21%; in [12] it was 102%. The growth is -81.5% (active) in [13]; -66.4% (active) in assay [14]; -85.4% (active) in assay [15]; -82.6% (active) in [16]; -36.6% (active) in assay [17]; -75.2% (active) in assay [18].

As for `CC(C)=CCc1c(O)c(CC=C(C)C)c2c(c1O)C(=O)C1=C[C@@H]3C[C@H]4C(C)(C)O[C@@](C/C=C(\C)C(=O)O)(C3=O)[C@@]14O2`, the growth in assay [1] is -4.41% (active); in assay [2] it was -23.1% (active); in [3] it was 10.1%; in assay [4] it was 8.41% (active); in assay [5] it was 33.2%; in assay [6], 42.4%. In addition, the growth in [7] was -21.8% (active); in [8], -55% (active); in assay [9], 27.7%; in assay [10] it was 10.7%; in [11] it was 1.27% (active); in assay [12] it was -8.98% (active). The growth was -5.58% (active) in [13]; -34.6% (active) in [14]; -5.87% (active) in [15]; -35.8% (active) in assay [16]; -87.1% (active) in assay [17]; -18.4% (active) in [18].
